In PubChem BioAssay (NCI):
Where “and” joins values, the source holds several entries; their conditions need not be identical. Identical values can stand only once. The panel holds about 83,000 compounds, 20% with a hit somewhere; the sample as a whole holds those more often.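 Activity criterion: percent growth below 10, measured after cells in 96-well plates were exposed to a single compound concentration for 48 hours.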 Calls of active or inactive are those of the source.

System: TK-10 renal
Assay: NCI-60 one-dose screen, 48 h (100 = growth as untreated, 0 = no growth, -100 = all killed)
Conditions: 10 µM unless noted

Compound | growth
COc1ccccc1[As]=[As]c1ccccc1OC (configuration not stated) | -95.8% (active)
COc1cc(/C=C(/C)[N+](=O)[O-])ccc1O | -21.2% (active) and 61.7% (inactive)
O=[N+]([O-])c1cc[n+]([O-])c2ccccc12 | -22.6% (active)
O=C1CCC(=O)N1SC(Cl)(Cl)Cl | 99.2% (inactive)
Cc1cc([N+](=O)[O-])c2ccccc2[n+]1[O-] | -31.3% (active) and -29.9% (active)
COc1cc(/C=C\[N+](=O)[O-])ccc1O | 23.5% (inactive) and 87.1% (inactive)
Oc1c(I)cc(I)cc1I | 103% (inactive)
C=C1C(=O)O[C@@H]2C[C@@H](C)[C@@H]3C=CC(=O)[C@@]3(C)[C@@H](O)[C@H]12 | -97.9% (active)
C#CC1(O)CCC(C(C)(C)C)CC1 (configuration not stated) | 106% (inactive)
O=[N+]([O-])/C=C/c1ccc(Cl)cc1[N+](=O)[O-] | 75.3% (inactive)
COC(C(=O)C(O)C(C)O)C1Cc2cc3cc(OC4CC(OC(C)=O)C(OC5CC(O)C(OC)C(C)O5)C(C)O4)cc(O)c3c(O)c2C(=O)C1OC1CC(OC2CC(OC3CC(C)(O)C(OC(=O)C(C)C)C(C)O3)C(O)C(C)O2)C(O)C(C)O1 (configuration not stated) | 20.2% (inactive)
COC12c3c(C)cc(O)c4c(=O)occ(c34)C(=O)C1C13COC(=O)c4c(O)cc(C)c(c41)C(=O)C2C3OC(C)=O (configuration not stated) | 110% (inactive)
[Cl][Sn]([c]1ccccc1)([c]1ccccc1)[c]1ccccc1 | -92.7% (active)
C=NCC#N | 100% (inactive) and 90% (inactive)
[Cl][Hg][c]1ccc(Cl)s1 | 30.9% (inactive)
COc1ccc(/C=C(\C)[N+](=O)[O-])cc1OC | -69.2% (active)

System: ACHN renal
Assay: as above
Conditions: 10 µM

Compound | growth
COc1ccccc1[As]=[As]c1ccccc1OC (configuration not stated) | -96.9% (active)
O=S(=O)(F)c1ccc(Cl)cc1 | 111% (inactive)
[Cl][Hg][c]1ccc2ccccc2c1 | -85.5% (active)
COc1cc(/C=C\[N+](=O)[O-])ccc1O | 13.4% (inactive) and 82.9% (inactive)
COC(=O)C1C(O)C(C)C(O)C(C)/C=C\C=C(C)C(=O)Nc2c(C)c(OC(C)=O)c3c(c2O)C(=O)C(C)=C2OCOC(=C23)C(C)=CC(C)(O)C(O)C(C)C1O (configuration not stated) | 85.7% (inactive)
COC1CC2C=C(C)/C=C/C=C/C(=O)NC(c3ccccc3)C/C=C/CCC(O)CC(=O)C2=C1O (configuration not stated) | -93.3% (active)
C=C1C(=O)O[C@@H]2C[C@@H](C)[C@@H]3C=CC(=O)[C@@]3(C)[C@@H](O)[C@H]12 | -93.5% (active)
C#CC1(O)CCC(C(C)(C)C)CC1 (configuration not stated) | 104% (inactive)
O=[N+]([O-])/C=C/c1ccc(Cl)cc1[N+](=O)[O-] | 30.3% (inactive)
COC12c3c(C)cc(O)c4c(=O)occ(c34)C(=O)C1C13COC(=O)c4c(O)cc(C)c(c41)C(=O)C2C3OC(C)=O (configuration not stated) | 100% (inactive)
CC(=O)[O][Hg][c]1c(C)c(C)cc(C)c1C | 34.1% (inactive)
COc1ccc(/C=C(\C)[N+](=O)[O-])cc1OC | -59.9% (active)

System: CAKI-1 renal
Assay: as above
Conditions: 10 µM

Compound | growth
COc1ccccc1[As]=[As]c1ccccc1OC (configuration not stated) | -86.5% (active)
O=S(=O)(F)c1ccc(Cl)cc1 | 105% (inactive)
C/C1=C\[C@H](C)C[C@H](C)OC(=O)C[C@H](c2ccc(O)cc2)NC(=O)[C@@H](Cc2c(Br)[nH]c3ccccc23)N(C)C(=O)[C@H](C)NC(=O)[C@@H](C)C1 | -43.2% (active)
CC1CCC2(OC1)OC1C(O)C3C4CCC5CC(OC6OC(CO)C(OC7OC(CO)C(O)C(OC8OCC(O)C(O)C8O)C7OC7OC(CO)C(O)C(OC8OC(CO)C(O)C(O)C8O)C7O)C(O)C6O)C(O)CC5(C)C4CCC3(C)C1C2C (configuration not stated) | -63% (active)
[Cl][Hg][c]1ccc2ccccc2c1 | -94% (active)
COc1cc(/C=C(/C)[N+](=O)[O-])ccc1O | -0.672% (active)
O=[N+]([O-])c1cc[n+]([O-])c2ccccc12 | -28% (active)
[O-][n+]1ccccc1S | 37.9% (inactive)
NNc1ccccc1 | 65.4% (inactive)
O=C1CCC(=O)N1SC(Cl)(Cl)Cl | 109% (inactive)
Cc1cc([N+](=O)[O-])c2ccccc2[n+]1[O-] | 8.17% (active) and -82.2% (active)
CC/C(=C/c1ccc(OC)cc1)[N+](=O)[O-] | 1.94% (active)
COc1cc(/C=C\[N+](=O)[O-])ccc1O | 74.4% (inactive)
Oc1c(I)cc(I)cc1I | 109% (inactive)
COC(=O)C1C(O)C(C)C(O)C(C)/C=C\C=C(C)C(=O)Nc2c(C)c(OC(C)=O)c3c(c2O)C(=O)C(C)=C2OCOC(=C23)C(C)=CC(C)(O)C(O)C(C)C1O (configuration not stated) | 95.5% (inactive)
COC1CC2C=C(C)/C=C/C=C/C(=O)NC(c3ccccc3)C/C=C/CCC(O)CC(=O)C2=C1O (configuration not stated) | -88% (active)
C=C1C(=O)O[C@@H]2C[C@@H](C)[C@@H]3C=CC(=O)[C@@]3(C)[C@@H](O)[C@H]12 | -91.6% (active)
CC12OOC(c3ccccc31)c1c2ccc2ccccc12 (configuration not stated) | -56.1% (active)
Cn1c(O)c(N=O)c(=O)n(C)c1=O | 107% (inactive) and 113% (inactive)
CC(C)C1(NC(=O)C2CC3c4cccc5[nH]cc(c45)CC3N(C)C2)OC2(O)C3CCCN3C(=O)C(Cc3ccccc3)N2C1=O (configuration not stated) | 110% (inactive)
C#CC1(O)CCC(C(C)(C)C)CC1 (configuration not stated) | 110% (inactive)
O=[N+]([O-])/C=C/c1ccc(Cl)cc1[N+](=O)[O-] | 47.7% (inactive)
COC(C(=O)C(O)C(C)O)C1Cc2cc3cc(OC4CC(OC(C)=O)C(OC5CC(O)C(OC)C(C)O5)C(C)O4)cc(O)c3c(O)c2C(=O)C1OC1CC(OC2CC(OC3CC(C)(O)C(OC(=O)C(C)C)C(C)O3)C(O)C(C)O2)C(O)C(C)O1 (configuration not stated) | 17.1% (inactive)
COC12c3c(C)cc(O)c4c(=O)occ(c34)C(=O)C1C13COC(=O)c4c(O)cc(C)c(c41)C(=O)C2C3OC(C)=O (configuration not stated) | 156% (inactive)
[Cl][Sn]([c]1ccccc1)([c]1ccccc1)[c]1ccccc1 | -87.8% (active)
C=NCC#N | 98.1% (inactive) and 115% (inactive)
CC(=O)[O][Hg][c]1c(C)c(C)cc(C)c1C | -83.9% (active)
[Cl][Hg][c]1ccc(Cl)s1 | -53% (active)
COc1ccc(/C=C(\C)[N+](=O)[O-])cc1OC | -84.4% (active)
